Laboratory results taken from ChEMBL document CHEMBL3988442, “University of Dundee, Small-Polar-MMV Screening Library” (2021).
Among all 65,000 compounds or so, about 65 (0.1%) showed an effect of 50% or more. What follows is part of a selection rich in strong results, with near analogues and random picks from the rest.

Molecular target: Tryptophan--tRNA ligase (Mycobacterium tuberculosis (strain ATCC 25618 / H37Rv)) (UniProt P9WFT3)
Assay: Biochemical assay for Mt-TrpRS
Assay type: functional
Parameters: scale not given: direction of the effect not stated beside the values
Details: 10 µM

Chain of Tryptophan--tRNA ligase (Mycobacterium tuberculosis (strain ATCC 25618 / H37Rv)) (P9WFT3 whole entry): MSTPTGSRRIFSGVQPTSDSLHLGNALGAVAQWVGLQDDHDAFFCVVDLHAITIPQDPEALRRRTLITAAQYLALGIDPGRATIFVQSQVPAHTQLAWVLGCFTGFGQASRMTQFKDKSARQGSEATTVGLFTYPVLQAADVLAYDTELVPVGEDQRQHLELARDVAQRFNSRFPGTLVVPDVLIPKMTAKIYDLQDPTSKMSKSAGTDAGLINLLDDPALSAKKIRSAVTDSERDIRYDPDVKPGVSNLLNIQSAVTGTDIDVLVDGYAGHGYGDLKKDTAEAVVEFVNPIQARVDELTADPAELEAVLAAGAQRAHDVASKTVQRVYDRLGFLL

Point of comparison: O=C(COc1ccc(Cl)cc1)N1CCOCC1c1ncon1 (centres undefined), Percent Effect 3.96%. Against it:
- CC(C)C(NC(=O)C1CC1)c1cc(O)nc(-c2cccnc2)n1 (centres undefined) — lower, 2.42%
- CC(NC(=O)C1CCCCC1)c1cc(O)nc(-c2cccnc2)n1 (centres undefined) — lower, 0.0653%
- CC(C)C(NC(=O)C1CCCC1)c1cc(O)nc(-c2cccnc2)n1 (centres undefined) — higher, 65.2%
- Cc1ccc(CNCc2nnc3n2CC(C(F)(F)F)CC3)o1 (centres undefined) — lower, -0.327%
- CCOc1ccc2ccccc2c1CNCC1CCS(=O)(=O)C1 (centres undefined) — lower, -4.67%
- Cc1ccc(N2C[C@H](C(=O)N3CCOCC3)[C@@H]3CCO[C@@H]3C2)nn1 — lower, -1.89%
- CC(C)N(C)CC(=O)N(C)C(c1cccc(F)c1)c1ccccn1 (centres undefined) — higher, 94.7%
- CCCC(=O)N(C)C(c1cccc(F)c1)c1ccccn1 (centres undefined) — lower, -2.61%
- CC(C)NC(=O)N(C)C(c1cccc(F)c1)c1ccccn1 (centres undefined) — lower, -3.48%
- CCN(CC)CC(=O)N(C)C(c1cccc(F)c1)c1ccccn1 (centres undefined) — lower, 0.435%
- CC(=O)N(C)C(c1cccc(F)c1)c1ccccn1 (centres undefined) — higher, 70.3%
- CCNC(=O)N(C)C(c1cccc(F)c1)c1ccccn1 (centres undefined) — lower, 2.8%
- Cc1nnc([C@@]23CCO[C@@H]2CCN(S(C)(=O)=O)C3)o1 — higher, 14.4%
- CC(c1ccncc1)N1Cc2nc(N(C)C)ncc2C1=O (centres undefined) — lower, 0.86%
- COC(=O)c1ncccc1N1CCCCC1 — lower, 0.136%
- Cc1ccc(CN2C[C@H](N3CCOCC3)[C@@H]3OCCC[C@@H]32)o1 — lower, -6.03%
- CCn1c(C(=O)N2CCN(C(=O)NC(C)C)CC2)cc2ccccc21 — lower, 0.24%
- CCC(O)CN1CCN(C(=O)c2cc3ccccc3n2CC)CC1 (centres undefined) — higher, 84.1%
- CCn1c(C(=O)N2CCN(CC(C)O)CC2)cc2ccccc21 (centres undefined) — lower, 0.24%
- c1cnc(N2CCO[C@H]3CN(Cc4ccsc4)C[C@H]32)nc1 — lower, -4.69%
- COc1ccc2nnc(CCCC(=O)NCc3cccn3C)n2n1 — lower, 1.21%
- COc1ccc2nnc(CCC(=O)NCc3cccn3C)n2n1 — lower, 1.87%
- Cn1cccc1CNC(=O)CCCc1nnc2ccccn12 — higher, 224%
- CS(=O)(=O)NC[C@]12COC[C@H]1CN(C(=O)c1ccccc1)C2 — lower, -5.18%
- CC(=O)N1CC2(CCN(Cc3ccc(Cl)cc3)CC2)Cc2ccccc21 — lower, -5.45%
- CN1C(=O)CC(C(=O)O)C12CCN(Cc1ccc(Cl)c(F)c1)CC2 (centres undefined) — higher, 54.6%
- CN1C(=O)CC(C(=O)O)C12CCN(Cc1ccc(F)c(Cl)c1)CC2 (centres undefined) — lower, -3.47%
- CN1C(=O)CC(C(=O)O)C12CCN(Cc1ccc(Cl)c(Cl)c1)CC2 (centres undefined) — lower, -7.74%
- CN(C)c1ncccc1CNC(=O)N1CCCC1CN1CCCCC1 (centres undefined) — lower, -0.719%
- CN(C)c1ncccc1CNC(=O)N1CCCC1c1ccsc1 (centres undefined) — lower, -2.64%
- CN(C)c1ncccc1CNC(=O)N1CCCC1CN1CCCC1 (centres undefined) — higher, 67.8%
- CS(=O)(=O)N1CC[C@]2(O)CCN(c3cc(C#N)ccn3)C[C@@H]2C1 — lower, -1.89%
- CO[C@@H]1CC[C@H]2[C@H]1OCCN2CCOCc1ccccc1 — lower, -7.44%
- CCN1CCO[C@@H]2CN(C(=O)COC3CCCC3)C[C@@H]2C1 — higher, 14.7%
- O=C(CC1CC1)N1CCC2(CC1)C(=O)NCCN2Cc1ccccc1 — higher, 54.2%
- O=C(NC1CC1)N1CCC2(CC1)C(=O)NCCN2Cc1ccccc1 — lower, -5.09%
- CC(C)NC(=O)N1CCC2(CC1)C(=O)NCCN2Cc1ccccc1 — lower, -4.29%
- COc1ccccc1C1(C(=O)NCCN2CCOCC2)CCOCC1 — lower, -0.235%
- COc1ccccc1C1(C(=O)NCCN2CCCCC2)CCOCC1 — higher, 73.8%
- Cc1ccccc1C1(C(=O)NCCN2CCCC2)CCOCC1 — lower, 1.49%
- COc1ccc(CN2C[C@H]3CN(c4cncnc4)C(=O)[C@H]3C2)cc1 — lower, 0.241%
- Cc1c(Cl)c(C(=O)NC(C)CN2CCOCC2)nn1C (centres undefined) — lower, -1.4%
- Cc1oncc1C(=O)N1C[C@H]2CCCC(N(C)Cc3cccs3)[C@H]2C1 (some centres undefined) — lower, 0.971%
- CSc1ccc(C(=O)N2CCOCC2c2c(C)nn(C)c2C)o1 (centres undefined) — lower, -3.05%
- Cc1nn(C)c(C)c1C1CCCN1C(=O)c1ccc(Cl)o1 (centres undefined) — lower, 0%
- Cc1nn(C)c(C)c1C1COCCN1C(=O)c1ccc(Cl)o1 (centres undefined) — higher, 80.8%
- CS(=O)(=O)N[C@H]1CN(C(=O)c2cscn2)[C@@H]2CCCO[C@H]12 — lower, 1.91%
- Cn1cc(CN2CCO[C@H]3CN(Cc4ccco4)C[C@H]32)cn1 — lower, -5.69%
- O=C(N[C@@H]1CN(C2CCCC2)C[C@@H]2CCCO[C@@H]21)c1cnccn1 — lower, -1.79%
- COCC1CC2(CCN(C(=O)c3ccc(OC)c(Cl)c3)CC2)CO1 (centres undefined) — lower, -1.65%
- COCC1CC2(CCN(C(=O)c3ccc(F)c(Cl)c3)CC2)CO1 (centres undefined) — higher, 54.8%
- COCC1CC2(CCN(C(=O)c3cccc(C)c3)CC2)CO1 (centres undefined) — lower, -6.95%
- c1ccc(NC[C@@H]2CCC[C@@H]3CN(Cc4cc[nH]n4)C[C@@H]32)nc1 — lower, -8.1%
- CN(C)C(=O)N[C@H]1CN(Cc2ccc3c(c2)OCO3)[C@@H]2CCCO[C@H]12 — lower, -1.66%
- COCCc1noc(CN(C)C2CCCN(c3ccc(C)nn3)C2)n1 (centres undefined) — lower, 0.711%
- CCc1nc(CN(C)C2CCCN(c3cccnn3)C2)no1 (centres undefined) — higher, 10.3%
- CN(CC(=O)Nc1cccnc1)C1CCCN(c2cccnn2)C1 (centres undefined) — higher, 57.9%
- CN(CC(=O)Nc1ccncc1)C1CCCN(c2cccnn2)C1 (centres undefined) — lower, -2.13%
- Cc1nnc(NC(=O)CN(C)C2CCCN(c3cccnn3)C2)s1 (centres undefined) — lower, -2.71%
- COCCc1noc(CN(C)C2CCCN(c3cccnn3)C2)n1 (centres undefined) — higher, 67.5%
- CN(Cc1ccco1)[C@@H]1CN(C(=O)c2ccnnc2)C[C@@H]2CCCO[C@@H]21 — higher, 4.52%
- O=C1CO[C@H]2CN(Cc3ccc4c(c3)OCO4)C[C@H]2N1 — lower, -0.835%
- CNC(=O)[C@@]12CCO[C@@H]1CCN(Cc1cccc(C)c1)C2 — lower, -2.81%
- C=C1C(C)(C)[C@H]2CC[C@]1(C(=O)N1CCC(n3cc(CCO)nn3)CC1)C2 — lower, 1.01%
- CCn1cnnc1CNC(=O)NC(c1ccccc1)C1CCCC1 (centres undefined) — lower, 0.594%
- CCn1cnnc1CNC(=O)NC(C)c1cccs1 (centres undefined) — lower, -0.56%
- CCn1cnnc1CNC(=O)NC(c1cccs1)C1CCCC1 (centres undefined) — higher, 55.9%
- O=C(COc1cccc(Br)c1)N1CCOCC1c1ncon1 (centres undefined) — lower, -4.77%
- O=C(COc1cccc(Cl)c1)N1CCOCC1c1ncon1 (centres undefined) — higher, 60.2%
- O=C(c1ccccc1)N1CC[C@H]2C[C@H](c3nccs3)O[C@@H]2C1 — lower, 0.277%
- CN(C)C(=O)c1cncnc1-c1ccc(CNC(=O)C2CCCO2)cc1 (centres undefined) — higher, 59.1%
- CN(C)C(=O)c1cncnc1-c1ccc(CNC(=O)C2CC2)cc1 — lower, 1.32%
- COCC(=O)NCc1ccc(-c2ncncc2C(=O)N(C)C)cc1 — lower, -3.46%
- COc1ccc(CN2C[C@@H]3CN(S(=O)(=O)C4CC4)C[C@@H]3C2=O)cc1 — lower, 2.34%
- c1cnc(N2CC[C@@H]3[C@@H]2CCN3Cc2cccs2)nc1 — lower, -3.73%
- Cc1cc(C)n(CC2CCCN2C(=O)c2c(C)noc2C)n1 (centres undefined) — higher, 66.8%
- CCc1noc(C)c1C(=O)N1CCCC1Cn1nc(C)cc1C (centres undefined) — lower, 1.85%
- Cc1cc(C)n(CC2CCCN2C(=O)Cc2c(C)noc2C)n1 (centres undefined) — lower, -1.17%
- CS(=O)(=O)NC[C@@H]1OC[C@H]2CN(C(=O)c3ccccc3)CC[C@H]21 — lower, -2.6%
- Cc1ncoc1C(=O)N1C[C@H]2CCC[C@@]2(COCC2CCOCC2)C1 — lower, -1.66%
- O=C(CC1CC1)N1CCO[C@H]2[C@H](OCCCn3cccn3)CC[C@@H]21 — lower, -5.05%
- c1cncc(CN2CC[C@H]3O[C@@H](COCC4CCOCC4)CC[C@H]32)c1 — lower, -0.469%
- CC[S+](CC)[c-]1c(=O)[nH]c(=O)n(Cc2ccc(F)cc2)c1=O — lower, -5.58%
- CN(Cc1nnc2n1CCC2)C(=O)c1ccc2c(c1)OCCCO2 — higher, 19.8%
- CN(Cc1nnc2n1CCC2)C(=O)c1ccc2c(c1)OCCO2 — higher, 69.5%
- CN(Cc1nnc2n1CCC2)C(=O)c1ccc2c(c1)OCO2 — lower, -1.84%
- CCN1CCCN(c2ccc(-n3ccc(C)n3)nn2)CC1 — lower, 1.17%
- CCCN1CCCN(c2ccc(-n3ccc(C)n3)nn2)CC1 — lower, -6%
- Cc1ccn(-c2ccc(N3CCCN(Cc4ccccc4)CC3)nn2)n1 — higher, 119%
- O=S(=O)(c1ccccc1)N1C[C@@H]2COC[C@]2(COCC2CC2)C1 — higher, 9.94%
- O=C(c1ccc(F)c(F)c1)N1C[C@H]2CNC[C@H]2C1 — lower, -6.39%
- Fc1ccc(-c2nc(CN3CCCCC3Cn3cncn3)co2)cc1 (centres undefined) — lower, -4.8%
- Cc1ccc(-c2nc(CN3CCCC3Cn3cncn3)co2)cc1 (centres undefined) — lower, -4.8%
- Fc1ccc(-c2nc(CN3CCCC3Cn3cncn3)co2)cc1 (centres undefined) — higher, 53.9%
- Fc1cccc(-c2nc(CN3CCCC3Cn3cccn3)co2)c1 (centres undefined) — higher, 74.9%
- Fc1cccc(-c2nc(CN3CCCC3Cn3cncn3)co2)c1 (centres undefined) — higher, 10.9%
- Cc1cnn(CC2CCCN2Cc2coc(-c3cccc(F)c3)n2)c1 (centres undefined) — higher, 4.37%
- CS(=O)(=O)N1C[C@@H]2OCC(=O)N(CC3CCC3)[C@@H]2C1 — lower, -0.527%
- Cc1nn(C)c(N(C)C)c1CNCCCN(C)S(C)(=O)=O — lower, -0.817%
- Cc1nn(C)c(N(C)C)c1CNCCS(C)(=O)=O — higher, 57.4%
- CCN(CCCNCc1c(C)nn(C)c1N(C)C)S(C)(=O)=O — lower, -2.27%
- Cc1nn(C)c(N(C)C)c1CNCCNS(C)(=O)=O — lower, -3.19%
- CCS(=O)(=O)NCCCNCc1c(C)nn(C)c1N(C)C — higher, 51.9%
- Cc1nn(C)c(N(C)C)c1CNCCCNS(C)(=O)=O — higher, 24.1%
- CC(=O)N1[C@H](CN(C)C)C[C@@H]2CN(C(=O)c3cccn3C)CC[C@@H]21 — lower, -8.29%
- Cc1cccc(COC[C@]23COC[C@H]2CN(c2ncccn2)C3)n1 — lower, -0.382%
- Cc1nn(C)c(N2CCOCC2)c1CN[C@@H]1c2ccccc2C[C@@H]1O — lower, -6.65%
- c1coc(CN2CC[C@H]3O[C@@H](COCC4CC4)CC[C@H]32)c1 — lower, -3.59%
- CCN(CC)S(=O)(=O)N1CCCC(c2ncc3c(n2)CCN(C)C3)C1 (centres undefined) — higher, 50.2%
- CN1CCc2nc(C3CCCN(S(=O)(=O)N4CCCC4)C3)ncc2C1 (centres undefined) — lower, -5.94%
- CN1CCc2nc(C3CCCN(S(=O)(=O)c4ccccc4)C3)ncc2C1 (centres undefined) — lower, -1.11%
- CC(=O)N1CCN(C(=O)c2cc(C(C)C)no2)[C@H]2CS(=O)(=O)C[C@H]21 — lower, -1.55%
- NC[C@H]1CC[C@H](c2c(C(N)=O)sc3ccccc32)CC1 — lower, -6.86%
